Data taken from the supplement of paper PMC11732987, “Enantioselective OTUD7B fragment discovery through chemoproteomics screening and high-throughput optimisation” (Communications Chemistry, 2025).

What was measured:
Assay in all cases: log2 ratio of Biotin-Ahx-Ub-VS probe labelling (fragment/DMSO); higher = less target engagement (more negative = stronger competition), active = hit call of the paper (q ≤ 0.05, log2 ratio ≤ -1)
Settings in all cases: compound concentration: 200 uM; treatment time: 3 h
[1] = target: T1, USP42 (UniProt Q9H9J4)
T1 sequence (whole entry): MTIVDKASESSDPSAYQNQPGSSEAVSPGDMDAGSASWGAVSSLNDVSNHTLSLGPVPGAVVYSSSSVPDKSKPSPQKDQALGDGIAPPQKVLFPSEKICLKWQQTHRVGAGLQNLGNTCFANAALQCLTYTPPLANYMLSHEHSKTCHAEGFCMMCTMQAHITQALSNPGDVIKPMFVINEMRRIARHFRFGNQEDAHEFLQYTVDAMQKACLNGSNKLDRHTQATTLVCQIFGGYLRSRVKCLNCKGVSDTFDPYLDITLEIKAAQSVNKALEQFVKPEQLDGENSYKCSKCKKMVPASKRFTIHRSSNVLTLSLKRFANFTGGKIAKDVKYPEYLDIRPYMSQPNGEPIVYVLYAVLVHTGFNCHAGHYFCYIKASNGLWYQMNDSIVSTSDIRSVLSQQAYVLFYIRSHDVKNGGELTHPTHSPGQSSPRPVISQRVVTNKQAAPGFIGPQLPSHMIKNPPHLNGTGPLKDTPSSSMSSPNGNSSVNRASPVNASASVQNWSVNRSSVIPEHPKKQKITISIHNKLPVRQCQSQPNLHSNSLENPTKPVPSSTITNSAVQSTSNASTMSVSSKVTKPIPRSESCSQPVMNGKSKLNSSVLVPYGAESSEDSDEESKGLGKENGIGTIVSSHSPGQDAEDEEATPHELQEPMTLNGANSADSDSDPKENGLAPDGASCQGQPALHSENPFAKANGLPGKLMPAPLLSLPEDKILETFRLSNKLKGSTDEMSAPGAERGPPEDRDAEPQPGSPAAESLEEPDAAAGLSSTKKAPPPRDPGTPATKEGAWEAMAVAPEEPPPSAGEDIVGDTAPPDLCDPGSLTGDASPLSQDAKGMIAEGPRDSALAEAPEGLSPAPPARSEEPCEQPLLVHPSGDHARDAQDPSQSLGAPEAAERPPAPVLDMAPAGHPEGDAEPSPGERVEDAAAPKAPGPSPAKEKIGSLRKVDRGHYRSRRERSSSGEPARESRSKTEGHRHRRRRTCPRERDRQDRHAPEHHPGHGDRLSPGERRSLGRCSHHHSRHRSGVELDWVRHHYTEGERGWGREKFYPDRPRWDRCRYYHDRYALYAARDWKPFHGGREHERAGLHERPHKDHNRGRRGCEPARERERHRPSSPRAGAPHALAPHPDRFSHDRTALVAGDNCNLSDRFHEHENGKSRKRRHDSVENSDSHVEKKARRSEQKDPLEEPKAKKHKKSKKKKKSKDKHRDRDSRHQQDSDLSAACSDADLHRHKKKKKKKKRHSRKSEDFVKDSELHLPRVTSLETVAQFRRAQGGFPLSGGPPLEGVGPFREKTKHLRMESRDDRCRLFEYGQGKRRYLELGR
Summary of the method: (§1)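 HEK293T lysate in Tris/CHAPS/IGEPAL buffer with protease inhibitors (495 µg per sample) was given fragment at 200 µM or vehicle for 3 h, in triplicate. It then received Biotin-Ahx-Ub-VS at 0.5 µM final for 1 h. Labelled DUBs were NeutrAvidin-enriched, digested with LysC and trypsin, and run by diaPASEF LC-MS/MS. Values are average log2 fragment/vehicle ratios by unpaired t-test on global-median-normalised Spectronaut quantities of proteins with ≥2 unique peptides.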

[2] = target: USP46 (UniProt P62068)
Summary of the method: as §1

[3] = target: T2, USP47 (UniProt Q96K76)
T2 sequence (whole entry): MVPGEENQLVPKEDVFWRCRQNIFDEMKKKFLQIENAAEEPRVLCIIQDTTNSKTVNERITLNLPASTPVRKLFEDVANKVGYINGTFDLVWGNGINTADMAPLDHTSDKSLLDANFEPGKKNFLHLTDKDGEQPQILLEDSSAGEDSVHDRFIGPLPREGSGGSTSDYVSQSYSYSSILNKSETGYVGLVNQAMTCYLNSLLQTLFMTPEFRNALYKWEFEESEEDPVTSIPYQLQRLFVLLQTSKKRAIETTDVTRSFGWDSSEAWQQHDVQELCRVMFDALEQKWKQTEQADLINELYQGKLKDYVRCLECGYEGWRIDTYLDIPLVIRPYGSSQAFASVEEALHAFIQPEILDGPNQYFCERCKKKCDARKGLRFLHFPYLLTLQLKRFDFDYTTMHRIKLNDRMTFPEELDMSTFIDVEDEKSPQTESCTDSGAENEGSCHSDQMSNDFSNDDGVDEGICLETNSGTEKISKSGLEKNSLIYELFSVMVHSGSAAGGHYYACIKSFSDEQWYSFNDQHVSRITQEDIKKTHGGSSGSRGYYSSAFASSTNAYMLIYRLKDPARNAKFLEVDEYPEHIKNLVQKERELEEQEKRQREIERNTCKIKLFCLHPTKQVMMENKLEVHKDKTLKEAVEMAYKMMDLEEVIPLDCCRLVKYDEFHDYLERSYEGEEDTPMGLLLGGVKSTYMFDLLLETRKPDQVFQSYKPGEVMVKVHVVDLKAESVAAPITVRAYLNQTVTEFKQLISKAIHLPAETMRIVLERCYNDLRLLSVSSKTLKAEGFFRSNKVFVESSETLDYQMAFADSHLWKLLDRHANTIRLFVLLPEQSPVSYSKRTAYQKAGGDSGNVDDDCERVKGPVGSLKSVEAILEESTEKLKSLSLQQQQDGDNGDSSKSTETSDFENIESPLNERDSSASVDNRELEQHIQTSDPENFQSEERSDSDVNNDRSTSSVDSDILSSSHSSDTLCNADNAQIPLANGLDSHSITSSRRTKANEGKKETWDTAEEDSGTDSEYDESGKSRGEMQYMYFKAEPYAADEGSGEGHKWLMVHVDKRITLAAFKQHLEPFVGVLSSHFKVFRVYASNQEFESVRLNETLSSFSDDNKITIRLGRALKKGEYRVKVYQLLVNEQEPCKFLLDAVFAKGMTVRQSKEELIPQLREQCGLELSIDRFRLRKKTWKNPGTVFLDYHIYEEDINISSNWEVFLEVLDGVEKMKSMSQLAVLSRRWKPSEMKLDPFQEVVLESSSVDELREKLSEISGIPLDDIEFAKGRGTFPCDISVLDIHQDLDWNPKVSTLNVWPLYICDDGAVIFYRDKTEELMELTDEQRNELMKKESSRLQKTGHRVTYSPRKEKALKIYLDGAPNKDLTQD
Summary of the method: as §1

[4] = target: T3, USP48 (UniProt Q86UV5)
T3 sequence (whole entry): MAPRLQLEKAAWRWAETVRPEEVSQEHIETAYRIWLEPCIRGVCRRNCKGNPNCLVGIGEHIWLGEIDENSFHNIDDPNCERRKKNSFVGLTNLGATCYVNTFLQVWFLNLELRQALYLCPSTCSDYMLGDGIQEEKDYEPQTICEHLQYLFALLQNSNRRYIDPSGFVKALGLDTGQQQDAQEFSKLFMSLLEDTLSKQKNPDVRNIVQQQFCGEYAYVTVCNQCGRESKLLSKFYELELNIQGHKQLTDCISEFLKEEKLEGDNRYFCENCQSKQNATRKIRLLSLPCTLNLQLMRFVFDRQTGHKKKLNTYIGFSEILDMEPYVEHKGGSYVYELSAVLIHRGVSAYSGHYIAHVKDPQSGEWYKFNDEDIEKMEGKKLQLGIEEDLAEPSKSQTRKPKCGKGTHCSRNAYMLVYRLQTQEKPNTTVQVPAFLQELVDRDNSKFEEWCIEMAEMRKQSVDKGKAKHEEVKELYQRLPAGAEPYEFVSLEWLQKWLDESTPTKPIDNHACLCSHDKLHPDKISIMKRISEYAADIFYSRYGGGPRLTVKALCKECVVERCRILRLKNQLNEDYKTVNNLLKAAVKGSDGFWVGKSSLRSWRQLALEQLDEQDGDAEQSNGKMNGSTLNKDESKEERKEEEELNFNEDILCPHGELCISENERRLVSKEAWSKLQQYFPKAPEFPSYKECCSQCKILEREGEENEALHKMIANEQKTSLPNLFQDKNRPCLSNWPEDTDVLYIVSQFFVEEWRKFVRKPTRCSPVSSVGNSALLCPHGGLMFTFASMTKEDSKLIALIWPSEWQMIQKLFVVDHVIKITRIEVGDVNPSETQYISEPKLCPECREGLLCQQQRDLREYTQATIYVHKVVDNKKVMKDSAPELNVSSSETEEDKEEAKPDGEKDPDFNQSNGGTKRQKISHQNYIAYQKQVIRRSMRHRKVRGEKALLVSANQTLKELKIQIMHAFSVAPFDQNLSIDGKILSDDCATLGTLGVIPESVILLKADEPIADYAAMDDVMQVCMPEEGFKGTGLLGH
Summary of the method: as §1

[5] = target: T4, USP5 (UniProt P45974)
T4 sequence (whole entry): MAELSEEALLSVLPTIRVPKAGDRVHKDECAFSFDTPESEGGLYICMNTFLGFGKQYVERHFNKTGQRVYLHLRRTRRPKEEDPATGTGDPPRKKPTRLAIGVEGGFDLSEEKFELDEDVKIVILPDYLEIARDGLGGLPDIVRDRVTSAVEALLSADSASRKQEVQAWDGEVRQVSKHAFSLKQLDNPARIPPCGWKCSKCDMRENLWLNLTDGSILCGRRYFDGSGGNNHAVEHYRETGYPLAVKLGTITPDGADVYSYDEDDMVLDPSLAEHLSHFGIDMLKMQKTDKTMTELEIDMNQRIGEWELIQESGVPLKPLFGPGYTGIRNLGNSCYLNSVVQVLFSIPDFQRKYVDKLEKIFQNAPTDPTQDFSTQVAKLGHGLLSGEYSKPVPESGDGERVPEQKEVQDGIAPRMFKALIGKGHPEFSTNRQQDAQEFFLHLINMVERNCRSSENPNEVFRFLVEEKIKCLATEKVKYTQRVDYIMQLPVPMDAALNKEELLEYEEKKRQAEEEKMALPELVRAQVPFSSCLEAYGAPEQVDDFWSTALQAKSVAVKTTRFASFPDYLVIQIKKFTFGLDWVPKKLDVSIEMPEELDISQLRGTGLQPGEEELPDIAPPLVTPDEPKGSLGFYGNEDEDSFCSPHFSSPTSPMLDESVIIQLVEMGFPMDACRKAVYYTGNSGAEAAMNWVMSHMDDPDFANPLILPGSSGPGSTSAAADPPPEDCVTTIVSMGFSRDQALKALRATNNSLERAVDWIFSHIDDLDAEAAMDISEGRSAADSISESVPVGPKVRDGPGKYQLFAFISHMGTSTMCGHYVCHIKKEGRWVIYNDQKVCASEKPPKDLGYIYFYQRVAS
Summary of the method: as §1

[6] = target: USP54 (UniProt Q70EL1)
Summary of the method: as §1

[7] = target: USP7 (UniProt Q93009)
Summary of the method: as §1

[8] = target: T5, USP8 (UniProt P40818)
T5 sequence (whole entry): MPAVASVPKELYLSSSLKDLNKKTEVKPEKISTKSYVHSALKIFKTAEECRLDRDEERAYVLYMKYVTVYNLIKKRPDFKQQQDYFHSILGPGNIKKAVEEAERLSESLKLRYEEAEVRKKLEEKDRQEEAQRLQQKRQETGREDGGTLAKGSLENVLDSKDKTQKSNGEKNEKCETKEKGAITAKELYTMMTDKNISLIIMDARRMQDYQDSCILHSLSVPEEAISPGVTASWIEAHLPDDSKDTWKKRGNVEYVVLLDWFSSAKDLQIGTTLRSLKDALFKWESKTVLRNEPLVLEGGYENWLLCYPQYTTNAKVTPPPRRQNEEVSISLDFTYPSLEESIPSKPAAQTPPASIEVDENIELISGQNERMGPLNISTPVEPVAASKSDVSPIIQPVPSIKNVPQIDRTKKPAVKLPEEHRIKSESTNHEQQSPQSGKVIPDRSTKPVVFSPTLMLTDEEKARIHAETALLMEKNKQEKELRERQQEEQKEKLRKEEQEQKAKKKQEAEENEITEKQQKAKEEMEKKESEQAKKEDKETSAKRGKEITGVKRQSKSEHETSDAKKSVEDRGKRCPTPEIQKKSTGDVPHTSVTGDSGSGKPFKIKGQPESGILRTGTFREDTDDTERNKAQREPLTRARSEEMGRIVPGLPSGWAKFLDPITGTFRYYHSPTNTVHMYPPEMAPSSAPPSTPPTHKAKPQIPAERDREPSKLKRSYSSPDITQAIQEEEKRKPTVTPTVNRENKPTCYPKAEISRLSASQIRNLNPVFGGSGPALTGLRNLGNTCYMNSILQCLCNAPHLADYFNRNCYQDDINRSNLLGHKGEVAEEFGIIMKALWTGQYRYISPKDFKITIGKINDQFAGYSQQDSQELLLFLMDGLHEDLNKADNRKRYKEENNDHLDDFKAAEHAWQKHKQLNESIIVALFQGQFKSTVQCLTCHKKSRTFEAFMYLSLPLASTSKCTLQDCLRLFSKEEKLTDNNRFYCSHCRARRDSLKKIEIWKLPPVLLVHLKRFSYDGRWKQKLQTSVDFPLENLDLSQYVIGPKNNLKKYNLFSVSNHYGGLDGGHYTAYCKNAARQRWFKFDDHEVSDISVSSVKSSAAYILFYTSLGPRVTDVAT
Summary of the method: as §1

[9] = target: USP9X (UniProt Q93008)
Summary of the method: as §1

[10] = target: UniProt O00487
Summary of the method: as §1

Measured: log2 ratio of Biotin-Ahx-Ub-VS probe labelling

Sequence of USP46 (P62068 whole entry): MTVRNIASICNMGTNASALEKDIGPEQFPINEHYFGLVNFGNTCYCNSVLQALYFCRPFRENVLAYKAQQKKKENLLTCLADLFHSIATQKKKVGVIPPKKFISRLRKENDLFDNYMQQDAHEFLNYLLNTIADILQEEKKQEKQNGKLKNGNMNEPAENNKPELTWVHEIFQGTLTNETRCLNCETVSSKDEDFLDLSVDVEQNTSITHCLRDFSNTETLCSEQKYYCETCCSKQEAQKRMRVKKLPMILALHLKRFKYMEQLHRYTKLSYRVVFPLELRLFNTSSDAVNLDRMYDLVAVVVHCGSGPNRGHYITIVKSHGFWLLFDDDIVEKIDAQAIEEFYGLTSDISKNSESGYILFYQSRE
Sequence of USP7 (Q93009 whole entry, looked up): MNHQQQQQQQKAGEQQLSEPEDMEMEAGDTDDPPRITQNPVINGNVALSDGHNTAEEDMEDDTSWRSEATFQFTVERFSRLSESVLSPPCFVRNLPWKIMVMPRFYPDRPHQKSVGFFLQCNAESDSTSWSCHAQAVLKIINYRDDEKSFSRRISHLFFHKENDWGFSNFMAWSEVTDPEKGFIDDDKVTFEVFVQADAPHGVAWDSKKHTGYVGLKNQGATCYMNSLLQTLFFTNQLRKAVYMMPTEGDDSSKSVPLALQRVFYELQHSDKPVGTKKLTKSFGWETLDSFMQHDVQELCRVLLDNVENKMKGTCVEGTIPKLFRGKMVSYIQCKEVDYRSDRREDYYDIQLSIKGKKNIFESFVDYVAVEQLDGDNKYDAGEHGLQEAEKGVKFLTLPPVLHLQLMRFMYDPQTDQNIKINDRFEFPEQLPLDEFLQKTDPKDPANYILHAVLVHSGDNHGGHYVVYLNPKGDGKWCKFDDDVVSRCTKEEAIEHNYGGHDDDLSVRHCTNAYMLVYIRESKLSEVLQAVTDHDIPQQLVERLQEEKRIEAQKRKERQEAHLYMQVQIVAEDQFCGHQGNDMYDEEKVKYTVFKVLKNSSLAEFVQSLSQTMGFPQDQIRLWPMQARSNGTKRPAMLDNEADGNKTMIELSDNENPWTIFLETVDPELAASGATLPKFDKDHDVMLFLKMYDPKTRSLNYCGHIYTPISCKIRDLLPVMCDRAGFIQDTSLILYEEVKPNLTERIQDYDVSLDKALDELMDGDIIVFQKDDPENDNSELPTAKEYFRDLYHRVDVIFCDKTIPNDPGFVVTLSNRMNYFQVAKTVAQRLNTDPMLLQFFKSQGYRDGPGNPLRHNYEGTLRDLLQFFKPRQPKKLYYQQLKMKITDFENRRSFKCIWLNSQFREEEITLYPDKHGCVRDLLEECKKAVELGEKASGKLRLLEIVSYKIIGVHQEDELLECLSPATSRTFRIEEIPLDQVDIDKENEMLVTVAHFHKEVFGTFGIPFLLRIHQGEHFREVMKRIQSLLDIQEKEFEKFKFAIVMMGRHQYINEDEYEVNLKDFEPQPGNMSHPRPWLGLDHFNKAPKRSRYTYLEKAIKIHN
Sequence of USP9X (Q93008 whole entry): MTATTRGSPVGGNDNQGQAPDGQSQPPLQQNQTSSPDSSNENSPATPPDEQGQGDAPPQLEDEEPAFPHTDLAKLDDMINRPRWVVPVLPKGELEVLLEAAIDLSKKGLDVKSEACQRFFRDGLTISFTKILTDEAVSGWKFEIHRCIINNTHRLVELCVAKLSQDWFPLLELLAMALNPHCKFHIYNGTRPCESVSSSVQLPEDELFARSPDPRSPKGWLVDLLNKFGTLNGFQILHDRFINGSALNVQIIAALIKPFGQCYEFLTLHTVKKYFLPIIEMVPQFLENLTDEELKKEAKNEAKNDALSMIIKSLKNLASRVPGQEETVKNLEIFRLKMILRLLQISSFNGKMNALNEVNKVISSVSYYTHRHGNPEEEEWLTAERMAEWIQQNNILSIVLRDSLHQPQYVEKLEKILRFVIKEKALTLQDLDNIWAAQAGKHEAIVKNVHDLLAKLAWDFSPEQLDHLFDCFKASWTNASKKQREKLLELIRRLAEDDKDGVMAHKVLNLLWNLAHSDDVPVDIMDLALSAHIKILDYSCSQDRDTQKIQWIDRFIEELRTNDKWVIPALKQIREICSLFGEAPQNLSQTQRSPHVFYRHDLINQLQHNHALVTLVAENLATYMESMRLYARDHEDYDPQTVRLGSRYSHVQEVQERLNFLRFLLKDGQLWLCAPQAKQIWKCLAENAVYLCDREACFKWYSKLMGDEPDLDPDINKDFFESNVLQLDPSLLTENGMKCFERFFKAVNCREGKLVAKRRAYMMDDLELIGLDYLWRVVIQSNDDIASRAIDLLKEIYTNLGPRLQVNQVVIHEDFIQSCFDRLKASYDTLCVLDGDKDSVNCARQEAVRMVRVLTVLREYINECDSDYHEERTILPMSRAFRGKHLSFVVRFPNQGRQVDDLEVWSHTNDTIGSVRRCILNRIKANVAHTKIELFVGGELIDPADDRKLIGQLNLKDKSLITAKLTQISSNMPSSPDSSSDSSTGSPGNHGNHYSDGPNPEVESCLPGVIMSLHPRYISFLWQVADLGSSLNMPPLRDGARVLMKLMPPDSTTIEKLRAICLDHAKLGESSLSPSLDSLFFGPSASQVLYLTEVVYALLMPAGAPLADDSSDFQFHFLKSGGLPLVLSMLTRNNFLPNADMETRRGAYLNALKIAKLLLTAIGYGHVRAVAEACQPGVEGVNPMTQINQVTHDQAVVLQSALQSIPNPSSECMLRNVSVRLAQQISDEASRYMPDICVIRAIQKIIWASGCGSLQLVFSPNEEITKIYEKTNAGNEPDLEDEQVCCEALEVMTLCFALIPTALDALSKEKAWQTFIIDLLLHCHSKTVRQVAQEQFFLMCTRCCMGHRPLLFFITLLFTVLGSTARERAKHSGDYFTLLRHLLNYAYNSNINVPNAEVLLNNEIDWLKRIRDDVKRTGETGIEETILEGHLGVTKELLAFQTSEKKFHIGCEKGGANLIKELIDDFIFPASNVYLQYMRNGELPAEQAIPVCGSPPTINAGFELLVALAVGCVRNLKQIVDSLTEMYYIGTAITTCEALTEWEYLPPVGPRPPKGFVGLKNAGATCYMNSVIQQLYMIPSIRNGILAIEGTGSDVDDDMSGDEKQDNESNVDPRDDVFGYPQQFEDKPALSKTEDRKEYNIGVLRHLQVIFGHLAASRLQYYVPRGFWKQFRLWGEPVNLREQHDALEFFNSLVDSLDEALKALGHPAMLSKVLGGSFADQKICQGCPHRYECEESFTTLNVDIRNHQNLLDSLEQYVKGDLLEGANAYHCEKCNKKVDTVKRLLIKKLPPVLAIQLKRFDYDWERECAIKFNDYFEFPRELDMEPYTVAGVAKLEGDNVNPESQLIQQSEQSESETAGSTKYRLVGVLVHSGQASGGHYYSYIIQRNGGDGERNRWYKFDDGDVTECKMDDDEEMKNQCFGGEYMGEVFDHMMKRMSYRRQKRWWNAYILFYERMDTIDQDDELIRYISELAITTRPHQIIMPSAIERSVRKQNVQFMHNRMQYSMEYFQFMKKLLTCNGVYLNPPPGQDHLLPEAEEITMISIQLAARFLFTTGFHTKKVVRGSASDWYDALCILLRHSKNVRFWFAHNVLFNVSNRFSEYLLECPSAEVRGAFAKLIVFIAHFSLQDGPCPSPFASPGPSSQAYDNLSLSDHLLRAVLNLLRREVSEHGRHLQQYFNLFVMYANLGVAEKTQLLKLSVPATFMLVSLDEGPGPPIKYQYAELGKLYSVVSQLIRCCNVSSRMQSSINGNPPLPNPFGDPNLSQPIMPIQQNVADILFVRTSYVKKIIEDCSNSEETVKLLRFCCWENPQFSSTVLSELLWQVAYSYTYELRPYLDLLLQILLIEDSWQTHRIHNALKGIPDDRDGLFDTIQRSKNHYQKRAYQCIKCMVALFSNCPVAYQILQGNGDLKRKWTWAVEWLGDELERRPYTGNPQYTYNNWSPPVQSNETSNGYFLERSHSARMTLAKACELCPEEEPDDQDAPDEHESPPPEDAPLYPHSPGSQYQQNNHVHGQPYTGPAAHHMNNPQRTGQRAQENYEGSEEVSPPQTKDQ
Sequence of UniProt O00487 (O00487 whole entry): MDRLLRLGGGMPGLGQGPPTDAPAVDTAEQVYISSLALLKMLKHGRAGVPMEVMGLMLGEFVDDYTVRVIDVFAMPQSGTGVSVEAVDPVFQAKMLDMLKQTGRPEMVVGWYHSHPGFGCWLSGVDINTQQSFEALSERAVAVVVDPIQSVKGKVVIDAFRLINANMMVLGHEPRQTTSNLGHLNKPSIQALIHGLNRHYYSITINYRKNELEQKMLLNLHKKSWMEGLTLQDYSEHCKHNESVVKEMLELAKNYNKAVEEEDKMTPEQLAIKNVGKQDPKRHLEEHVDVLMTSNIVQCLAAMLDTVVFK

Cc1cccc(NC(=O)CCl)c1C
inactive: [1] 0.0545 | [2] -0.22 | [3] -0.266 | [4] -0.0682 | [5] -0.738 | [6] -0.507 | [7] -0.293 | [8] -0.346 | [9] -0.185 | [10] -0.182
